LASV entry inh: Lassa virus entry inhibition; actives 1.2% (n = 300,000); Lassa virus pseudotype entry inhibition, cell reporter; Potency, µM (titrated, usually from 37.9 µM), hits mostly inhibitors; AID 540256; calls by dose curve; tested in HEK293 cells; also: nearly all actives have a fitted effect of over 50% in size
Vaccinia mCherry: vaccinia inhibition (mCherry reporter); Vaccinia virus mCherry reporter infection, fluorescence; Potency, µM (doses to about 36.5 µM), usual class: inhibitors; actives 0.63% (n = 310,000); AID 720579; calls by dose curve; tested in A549 cells; also: nearly all actives have a fitted effect of over 35% in size
VACV Venus inh: inhibitors of vaccinia virus (Venus reporter). AID 720580. actives 0.46% (n = 330,000). Potency, µM (top dose mostly 36.5 µM), most hits filed as inhibitors. Vaccinia virus Venus reporter expression, fluorescence; calls by dose curve; tested in A549 cells; also: nearly all actives have a fitted effect of over 30% in size
MARV entry inh: blocks Marburg virus binding to or entry into cells | Potency, µM (series often up to 37.8 µM), actives largely listed as inhibitors | actives 1.8% (n = 300,000) | Marburg virus pseudotyped entry inhibition, cell reporter | AID 540276; calls by dose curve; tested in HEK293 cells
Of the large screens only hits and unclear results are named; the others gave an inactive call; ! = not active in a repeat. Rows were chosen to be rich in hits. Some 2.5% of all compounds tested hit in one or more screens of this group.

Cc1cc(=O)c2ccccc2n1Cc1ccccc1	MARV entry inh inconclusive
C[C@@H]1CC2C3CCC4=CC(=O)C=C[C@]4(C)[C@@]3(F)[C@@H](O)C[C@]2(C)[C@@]1(O)C(=O)CO (stereo partly drawn)	none (no result: LASV entry inh, Vaccinia mCherry, VACV Venus inh)
Cc1ccc(/C(N)=N/OC(=O)c2ccc(Cl)cc2Cl)cc1	LASV entry inh inconclusive, MARV entry inh 7.08µM
O=C(Nc1ccc(Cl)cc1)Nc1cccc(C(=O)O)c1	LASV entry inh 0.326µM, MARV entry inh 0.92µM
Cc1ccc(C2(c3ccc(C)cc3)CC2C(=O)NCc2cccnc2)cc1 (stereo not drawn)	none
Cc1cc(C)nc(N/N=C/c2ccccc2)n1	none (no result: Vaccinia mCherry, VACV Venus inh)
CC[N+]1(CC(=O)c2ccc(Cl)cc2)CCCCC1	none (no result: LASV entry inh, MARV entry inh)
COc1ccc2c(c1)C/C(=C\c1ccc(N(C)C)cc1)C2=O	none (no result: LASV entry inh, MARV entry inh)
Cc1c(C(=O)Nc2ccc(F)cc2)oc2ccc(S(=O)(=O)N3CCC4(CC3)OCCO4)cc12	LASV entry inh inconclusive, MARV entry inh 5.8µM (no result: Vaccinia mCherry, VACV Venus inh)
Cc1nnc(N2CCC(C(=O)NCc3ccc(N(C)C)cc3)CC2)c2nn(-c3ccccc3)c(C)c12	LASV entry inh inconclusive, Vaccinia mCherry 12.6µM, VACV Venus inh 12.6µM (no result: MARV entry inh)
O=S(=O)(NCCNCC=Cc1ccc(Br)cc1)c1cccc2cnccc12	VACV Venus inh inconclusive (no result: LASV entry inh, MARV entry inh)
Cc1cccc(NC(=O)CSc2nc(C3CC3)nc3ccccc23)c1	none
CC(C)Cn1c(O)c(/C=C2\C=NN=C2c2ccccc2)sc1=S	LASV entry inh 12.6µM, Vaccinia mCherry inconclusive, VACV Venus inh inconclusive, MARV entry inh inconclusive
CC(=O)OC[C@H]1O[C@H](CC=NOC[C@@H](C)[C@H](OCc2ccccc2)C(C)C)C=C[C@@H]1OC(C)=O	none (no result: LASV entry inh, Vaccinia mCherry, VACV Venus inh)
COc1ccc(NC(=O)Cn2nnc(-c3ccccc3NC(=O)c3ccco3)n2)cc1	LASV entry inh inconclusive, VACV Venus inh inconclusive, MARV entry inh 11.2µM (no result: Vaccinia mCherry)
COc1cccc(CN2CCC(n3cc(C(=O)N4CCCCC4)nn3)CC2)c1OC	none (no result: LASV entry inh, MARV entry inh)
COc1ccc(-n2nc3c(N4CCC(C(=O)NCc5cccc(F)c5)CC4)nnc(C)c3c2C)cc1	Vaccinia mCherry inconclusive, VACV Venus inh 28.2µM (no result: MARV entry inh)
C=C(Br)COC(c1ccco1)[C@H](Cc1ccccc1)NC(=O)OC(C)(C)C (stereo partly drawn)	none (no result: LASV entry inh, MARV entry inh)
CCOC(=O)c1cc(-c2ccccc2)n(CC(=O)NCc2ccccc2OC)c1C	LASV entry inh 7.1µM (no result: MARV entry inh)
CC(C)N1C[C@@H](Sc2ccccn2)C[C@H]1C(=O)Nc1ccc2c(c1)Nc1ccccc1CC2	none (no result: LASV entry inh, MARV entry inh)
COC(=O)c1cnc(Oc2ccc(NC(=O)NC(=O)c3c(OC)cccc3OC)cc2)cc1C(F)(F)F	LASV entry inh inconclusive, Vaccinia mCherry inconclusive, VACV Venus inh inconclusive, MARV entry inh 1.58µM
CCN(CC)S(=O)(=O)c1ccc2oc(C(=O)Nc3ccc(OC)cc3OC)c(C)c2c1	LASV entry inh 6.5µM, MARV entry inh inconclusive
CC(=O)Nc1ccc(S(=O)(=O)NCC2CCC(C(=O)N3CCCCCC3)CC2)cc1 (stereo not drawn)	LASV entry inh 3.55µM
CC=COC(=O)N[C@@H](c1ccccc1)[C@]1(C(C)=O)CCOC1=O	none (no result: LASV entry inh, Vaccinia mCherry, VACV Venus inh)
COc1ccc(-c2cc(N)n(S(=O)(=O)c3c(F)c(F)c(F)c(F)c3F)n2)cc1OC	LASV entry inh inconclusive, MARV entry inh 2.31µM (no result: Vaccinia mCherry, VACV Venus inh)
C#CCCCO/N=C1\C[C@@H](O)[C@@H](O)[C@@H]2[C@@H]3C(=O)N(C[C@@H]4CCCO4)C(=O)[C@@H]3CC[C@H]12	none (no result: LASV entry inh, Vaccinia mCherry, VACV Venus inh)
CCn1c(C(=O)N2CCc3ccccc3C2)cc2oc3ccccc3c21	none (no result: Vaccinia mCherry, VACV Venus inh)
O=C(NCc1ccccc1)c1cccc(COc2ccc3c(c2)CCC3)c1	LASV entry inh inconclusive, MARV entry inh inconclusive
Cc1ccc(C2CC(C(F)(F)F)n3nc(C(=O)NCc4c(C)nn(C)c4C)c(Cl)c3N2)cc1 (stereo not drawn)	LASV entry inh inconclusive, Vaccinia mCherry inconclusive, VACV Venus inh inconclusive, MARV entry inh 11.6µM!
c1ccc2c(C3=NNC(=NC4CC4)SC3)c[nH]c2c1	LASV entry inh 11.2µM, MARV entry inh inconclusive
Cc1c(C(=O)NCc2ccc3c(c2)OCO3)oc2ccc(S(=O)(=O)N3CCCCCC3)cc12	MARV entry inh 13µM
COc1cccc(O)c1O	none (no result: LASV entry inh, MARV entry inh)
Nc1cc([N+](=O)[O-])cc(N)c1N	none (no result: LASV entry inh, MARV entry inh)
C[N+]1(CC(=O)c2ccc(I)cc2)CCOCC1	none (no result: LASV entry inh, MARV entry inh)
O[C@@H]1[C@@H](O)C=C2CCN3Cc4cc5c(cc4[C@H]1C23)OCO5 (stereo partly drawn)	Vaccinia mCherry inconclusive, VACV Venus inh 4µM (no result: LASV entry inh, MARV entry inh)
COC(=O)c1ccc2nc(-c3ccc4c(c3)OCO4)cn2c1	LASV entry inh 2µM, MARV entry inh inconclusive
COC(CNC(=O)C1CCCN1C(=O)OCc1ccccc1)OC (stereo not drawn)	MARV entry inh inconclusive
NC1=NC(=O)C2N=CN(COCCO)C2=N1 (stereo not drawn)	none (no result: LASV entry inh, Vaccinia mCherry, VACV Venus inh)
